# Data: PubChem BioAssay
# Activity calls are given as the source filed them.
# Columns and labels:
# [1] = binders of probe aFSTL3 on microarray, primary screen, stem cell growth factor project, biochemical, small-molecule microarray, fluorescence 635/667 (AID 1064); conditions: higher = more signal;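 further: measures binding of the biotinylated anti-FSTL3 antibody to printed compounds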
# [2] = binders from COS7 lysate, DM2A8 probe, primary screen, torsin A project, cell lysate, small-molecule microarray, fluorescence 635/667 (AID 1065); conditions: higher = more signal, COS7 lysate expressing mutant human TOR1A
# [3] = binders of probe aFGF2 on microarray, primary screen, stem cell growth factor project, biochemical, small-molecule microarray, fluorescence 635/667 (AID 1067); conditions: higher = more signal;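 further: measures binding of biotinylated aFGF2 protein to printed compounds on slides; z-score merges feature fluorescence and signal-to-noise across triplicate slides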
# [4] = binders of probe aFGF10 on microarray, primary screen, stem cell growth factor project, biochemical, small-molecule microarray, fluorescence 635/667 (AID 1071); conditions: higher = more signal;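 further: score merges 667 nm spot intensity and signal to noise from triplicate slides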
# [5] = target: Neurogenic locus notch homolog protein 2 (Homo sapiens) (UniProt Q04721); assay: Notch2 binders on small-molecule microarrays, primary screen, biochemical, small-molecule microarray, 635 nm fluorescence, stem cell growth factors (AID 1073); conditions: Notch2 binding, higher = more signal
# [6] = target: Pro-neuregulin-1, membrane-bound isoform (Homo sapiens) (UniProt Q02297); assay: NRG1 binders on small-molecule microarrays, primary screen, psychiatric disease protein project, biochemical, small-molecule microarray, fluorescence 635/667 (AID 1075); conditions: NRG1 binding, 635 nm fluorescence, higher = more signal;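 further: score combines 667 nm spot fluorescence with signal to noise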
# [7] = test system: Neuregulin-1 EGF-like domain; assay: binders of neuregulin-1 EGF-like domain, primary screen, biochemical, small-molecule microarray, 635 nm fluorescence (AID 1081); conditions: small-molecule microarray binding, higher = more signal;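 further: binding of the protein to compounds printed on small-molecule microarray slides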
# [8] = FRG1 promoter luciferase signal modulators, primary screen, FRG1 inhibition for FSHD, cell-based, C2C12 myotubes, firefly/Renilla luciferase, luminescence (AID 1084); conditions: higher = more signal, called active from +8 up or from −8 down
# [9] = binders of probe aFST on microarray, primary screen, stem cell growth factor project, biochemical, small-molecule microarray, fluorescence 635/667 (AID 1086); conditions: higher = more signal;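 further: score merges 667 nm fluorescence with signal-to-noise of each printed compound spot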
# [10] = binders of probe aHhip on microarray, primary screen, stem cell growth factor project, biochemical, small-molecule microarray, fluorescence 635/667 (AID 1087); conditions: higher = more signal;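 further: score merges spot fluorescence at 667nm with spot signal to noise ratio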
# [11] = test system: PRMT1 (protein arginine N-methyltransferase 1); assay: PRMT1 binders on small-molecule microarrays, primary screen, biochemical, small-molecule microarray, 635 nm fluorescence (AID 1088); conditions: small-molecule microarray binding, higher = more signal;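 further: binding of Prmt1 protein to compounds spotted on small-molecule microarray slides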
# [12] = yeast growth modulation, basal conditions, primary screen, YJM789 clinical isolate, OD600, 24 h (AID 1089);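 further: growth of clinical yeast isolate S. cerevisiae YJM 789 seeded 1000 cells per well; test concentration not given here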; conditions: S. cerevisiae YJM789 growth, higher = more signal, called active from +8 up or from −8 down
# [13] = fission yeast growth modulation, primary screen, strain 972, OD600, 24 h, no modulator (AID 1090);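 further: basal condition with compound alone and no growth modifier present; test concentration not given here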; conditions: S. pombe 972 growth, higher = more signal, called active from +8 up or from −8 down
# [14] = S. cerevisiae growth modulation with rapamycin, primary screen, strain BY4716, OD600, 96 h (AID 1091); conditions: higher = more signal, called active from +8 up or from −8 down; further: test concentration not given here
# [15] = target: Torsin-1A-interacting protein 2 (Homo sapiens) (UniProt Q8NFQ8); assay: LULL1 binders on small-molecule microarray, primary screen, cell lysate, human LULL1 lysate, 635/667 nm fluorescence (AID 1092); conditions: hLULL1 lysate binding, 635 nm fluorescence, higher = more signal;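 further: probe is lysate of COS7 cells overexpressing human LULL1; score merges per-feature 667 nm fluorescence with signal-to-noise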
# [16] = E. coli growth modulation, two-sided OD650, primary screen, E. coli filamentation project, strain DRC41, 24 h (AID 1093); conditions: OD650, 24 h, higher = more signal, called active from +8 up or from −8 down;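 further: MC1000 strain lacking acrAB efflux and sulA so SOS filamentation is blocked; test concentration not given here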
# [17] = small-molecule microarray binders of probe aLefty2, primary screen, biochemical, biotinylated probe, 635/667 nm fluorescence (AID 1094); conditions: higher = more signal;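 further: score merges spot fluorescence near 667 nm with spot signal-to-noise ratio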
# [18] = test system: Noggin (protein binding on small-molecule microarray); assay: Noggin binders on small-molecule microarray, primary screen, biochemical, 635/667 nm fluorescence (AID 1095); conditions: 635 nm fluorescence, higher = more signal;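 further: score merges 667 nm feature fluorescence with signal to noise over triplicate slides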
# [19] = target: Neurogenic locus notch homolog protein 3 (Homo sapiens) (UniProt Q9UM47); assay: NOTCH3 binders on small-molecule microarray, primary screen, biochemical, 635/667 nm fluorescence (AID 1096); conditions: NOTCH3 binding, 635 nm fluorescence, higher = more signal
# [20] = small-molecule microarray binders of probe aEGFR, primary screen, biochemical, biotinylated probe, 635/667 nm fluorescence (AID 1097); conditions: higher = more signal;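 further: probe is a biotinylated anti-EGFR antibody binding compounds printed on slides; score combines fluorescence near 667 nm and signal to noise of each spot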
# Sequence of Neurogenic locus notch homolog protein 2 (Homo sapiens) (Q04721 whole entry, looked up, canonical isoform): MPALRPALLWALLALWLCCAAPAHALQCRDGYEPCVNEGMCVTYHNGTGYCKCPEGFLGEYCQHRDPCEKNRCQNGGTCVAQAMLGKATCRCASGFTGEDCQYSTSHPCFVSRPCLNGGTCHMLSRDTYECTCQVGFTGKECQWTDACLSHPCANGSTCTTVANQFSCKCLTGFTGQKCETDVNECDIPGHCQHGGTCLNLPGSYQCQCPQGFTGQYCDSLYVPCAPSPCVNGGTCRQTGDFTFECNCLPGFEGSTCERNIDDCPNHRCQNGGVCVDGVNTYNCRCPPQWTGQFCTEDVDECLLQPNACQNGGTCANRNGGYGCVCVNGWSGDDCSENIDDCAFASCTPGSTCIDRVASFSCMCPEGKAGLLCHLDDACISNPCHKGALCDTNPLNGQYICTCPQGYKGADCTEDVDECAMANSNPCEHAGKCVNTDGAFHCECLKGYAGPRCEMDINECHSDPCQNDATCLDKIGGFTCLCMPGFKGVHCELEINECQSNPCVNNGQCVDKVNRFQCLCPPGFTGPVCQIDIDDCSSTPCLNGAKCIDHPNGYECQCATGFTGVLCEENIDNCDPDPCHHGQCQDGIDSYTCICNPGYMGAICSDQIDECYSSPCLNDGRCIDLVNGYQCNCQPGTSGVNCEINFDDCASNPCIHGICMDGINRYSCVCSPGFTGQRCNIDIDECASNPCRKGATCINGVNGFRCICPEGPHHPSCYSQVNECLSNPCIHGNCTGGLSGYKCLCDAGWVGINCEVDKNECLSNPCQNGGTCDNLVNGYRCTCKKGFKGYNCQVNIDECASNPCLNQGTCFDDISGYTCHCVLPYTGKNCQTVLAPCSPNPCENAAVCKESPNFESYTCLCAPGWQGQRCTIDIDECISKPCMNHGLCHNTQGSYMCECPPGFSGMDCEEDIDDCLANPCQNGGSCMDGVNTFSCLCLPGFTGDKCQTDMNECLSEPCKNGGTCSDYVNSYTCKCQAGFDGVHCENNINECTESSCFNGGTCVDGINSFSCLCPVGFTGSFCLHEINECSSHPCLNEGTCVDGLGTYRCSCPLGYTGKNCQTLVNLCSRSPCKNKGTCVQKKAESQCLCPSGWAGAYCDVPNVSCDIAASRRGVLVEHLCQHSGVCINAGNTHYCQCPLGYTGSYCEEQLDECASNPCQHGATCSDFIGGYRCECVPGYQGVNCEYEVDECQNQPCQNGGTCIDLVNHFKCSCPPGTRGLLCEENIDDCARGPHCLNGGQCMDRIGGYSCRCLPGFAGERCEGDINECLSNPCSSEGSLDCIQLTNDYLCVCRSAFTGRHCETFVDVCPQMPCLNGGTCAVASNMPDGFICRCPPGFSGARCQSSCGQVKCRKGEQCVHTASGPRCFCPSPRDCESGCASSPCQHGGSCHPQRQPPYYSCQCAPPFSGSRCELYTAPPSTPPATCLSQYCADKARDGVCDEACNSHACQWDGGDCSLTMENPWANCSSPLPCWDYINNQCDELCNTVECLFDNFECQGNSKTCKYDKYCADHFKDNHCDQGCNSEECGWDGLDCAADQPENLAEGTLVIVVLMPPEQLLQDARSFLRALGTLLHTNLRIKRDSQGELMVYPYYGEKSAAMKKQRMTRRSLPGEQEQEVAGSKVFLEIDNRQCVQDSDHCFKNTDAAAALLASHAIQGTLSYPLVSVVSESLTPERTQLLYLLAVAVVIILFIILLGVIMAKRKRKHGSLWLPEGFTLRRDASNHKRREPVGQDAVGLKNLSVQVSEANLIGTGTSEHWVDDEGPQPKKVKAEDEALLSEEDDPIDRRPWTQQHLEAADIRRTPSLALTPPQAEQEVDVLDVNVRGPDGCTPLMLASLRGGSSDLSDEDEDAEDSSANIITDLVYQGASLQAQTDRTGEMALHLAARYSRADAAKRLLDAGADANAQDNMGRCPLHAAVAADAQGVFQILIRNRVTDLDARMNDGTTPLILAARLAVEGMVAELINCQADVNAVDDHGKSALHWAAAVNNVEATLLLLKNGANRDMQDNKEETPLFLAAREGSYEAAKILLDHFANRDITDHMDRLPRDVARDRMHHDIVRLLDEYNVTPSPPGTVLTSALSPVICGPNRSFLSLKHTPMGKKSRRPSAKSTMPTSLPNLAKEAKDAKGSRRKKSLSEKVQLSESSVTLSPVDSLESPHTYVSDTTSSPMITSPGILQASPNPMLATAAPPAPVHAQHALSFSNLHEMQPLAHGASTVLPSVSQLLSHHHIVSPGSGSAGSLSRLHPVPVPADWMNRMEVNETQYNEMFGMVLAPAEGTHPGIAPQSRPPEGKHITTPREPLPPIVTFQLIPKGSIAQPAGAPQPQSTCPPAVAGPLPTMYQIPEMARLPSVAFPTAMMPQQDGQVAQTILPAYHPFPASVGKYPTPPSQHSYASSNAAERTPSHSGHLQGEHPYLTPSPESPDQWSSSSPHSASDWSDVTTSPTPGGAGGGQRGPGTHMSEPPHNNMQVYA
# Sequence of Neurogenic locus notch homolog protein 3 (Homo sapiens) (Q9UM47 whole entry, looked up): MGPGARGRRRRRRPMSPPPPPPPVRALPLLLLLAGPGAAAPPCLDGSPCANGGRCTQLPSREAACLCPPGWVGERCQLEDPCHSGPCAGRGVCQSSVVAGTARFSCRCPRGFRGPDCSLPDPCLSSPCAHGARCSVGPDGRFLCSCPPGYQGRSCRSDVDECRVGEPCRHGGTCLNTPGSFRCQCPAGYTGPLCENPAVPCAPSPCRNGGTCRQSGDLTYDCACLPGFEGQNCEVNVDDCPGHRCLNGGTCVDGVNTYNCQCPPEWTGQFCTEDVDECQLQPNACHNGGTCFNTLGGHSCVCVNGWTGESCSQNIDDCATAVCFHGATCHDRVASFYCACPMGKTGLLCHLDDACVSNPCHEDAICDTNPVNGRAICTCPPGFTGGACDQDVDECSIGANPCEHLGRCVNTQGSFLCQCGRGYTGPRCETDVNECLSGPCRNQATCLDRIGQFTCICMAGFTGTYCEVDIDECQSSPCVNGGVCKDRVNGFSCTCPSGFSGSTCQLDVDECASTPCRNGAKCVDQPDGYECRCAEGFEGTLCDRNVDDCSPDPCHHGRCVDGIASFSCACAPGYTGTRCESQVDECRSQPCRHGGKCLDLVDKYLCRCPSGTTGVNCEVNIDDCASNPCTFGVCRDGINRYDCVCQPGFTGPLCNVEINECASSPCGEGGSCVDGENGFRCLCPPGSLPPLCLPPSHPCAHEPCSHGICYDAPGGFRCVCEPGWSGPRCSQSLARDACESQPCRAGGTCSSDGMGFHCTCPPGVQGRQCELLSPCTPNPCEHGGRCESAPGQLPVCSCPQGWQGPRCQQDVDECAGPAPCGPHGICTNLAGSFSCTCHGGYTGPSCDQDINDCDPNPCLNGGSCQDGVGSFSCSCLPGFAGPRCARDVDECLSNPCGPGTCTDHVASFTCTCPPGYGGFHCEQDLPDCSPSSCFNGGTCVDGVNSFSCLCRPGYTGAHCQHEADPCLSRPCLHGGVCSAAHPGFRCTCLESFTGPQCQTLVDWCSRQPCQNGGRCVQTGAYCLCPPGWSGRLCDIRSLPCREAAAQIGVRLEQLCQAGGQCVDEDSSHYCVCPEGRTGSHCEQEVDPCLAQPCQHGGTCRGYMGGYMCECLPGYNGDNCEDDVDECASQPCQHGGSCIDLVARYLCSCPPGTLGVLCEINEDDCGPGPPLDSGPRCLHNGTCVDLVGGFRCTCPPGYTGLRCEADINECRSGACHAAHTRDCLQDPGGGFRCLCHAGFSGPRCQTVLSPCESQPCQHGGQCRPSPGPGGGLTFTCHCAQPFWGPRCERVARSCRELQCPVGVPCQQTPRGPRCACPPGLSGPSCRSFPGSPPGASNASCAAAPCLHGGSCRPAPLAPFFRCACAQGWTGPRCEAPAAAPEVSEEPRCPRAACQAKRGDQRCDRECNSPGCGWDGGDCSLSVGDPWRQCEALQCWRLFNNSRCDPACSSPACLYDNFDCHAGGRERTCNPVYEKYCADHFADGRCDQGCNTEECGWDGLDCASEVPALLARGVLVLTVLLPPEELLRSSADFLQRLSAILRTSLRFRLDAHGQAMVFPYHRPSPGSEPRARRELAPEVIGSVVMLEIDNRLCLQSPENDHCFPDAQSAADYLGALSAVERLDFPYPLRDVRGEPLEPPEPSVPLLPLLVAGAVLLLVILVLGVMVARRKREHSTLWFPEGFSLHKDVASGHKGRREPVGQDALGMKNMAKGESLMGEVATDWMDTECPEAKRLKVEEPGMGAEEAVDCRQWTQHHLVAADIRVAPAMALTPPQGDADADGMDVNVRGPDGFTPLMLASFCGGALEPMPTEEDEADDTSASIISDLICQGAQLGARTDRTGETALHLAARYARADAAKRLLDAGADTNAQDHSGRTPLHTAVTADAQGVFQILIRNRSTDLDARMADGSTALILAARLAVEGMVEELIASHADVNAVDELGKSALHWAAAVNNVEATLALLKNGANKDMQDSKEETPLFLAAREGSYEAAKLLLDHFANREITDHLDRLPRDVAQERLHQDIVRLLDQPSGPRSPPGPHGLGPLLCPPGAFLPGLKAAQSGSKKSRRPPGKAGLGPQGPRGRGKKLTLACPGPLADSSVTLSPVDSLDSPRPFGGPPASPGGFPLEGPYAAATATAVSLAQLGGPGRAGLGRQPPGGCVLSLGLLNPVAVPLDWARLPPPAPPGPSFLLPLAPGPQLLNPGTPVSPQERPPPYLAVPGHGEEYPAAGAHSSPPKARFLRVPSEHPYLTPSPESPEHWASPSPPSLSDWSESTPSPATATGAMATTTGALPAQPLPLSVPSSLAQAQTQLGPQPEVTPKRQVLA
smiles,measurement,setting,value
CC1(C)C(=O)C(c2ccccc2)=C2CN3C(=O)N(CCc4ccccc4)C(=O)C3(Cc3ccc(F)cc3)C=C21 (stereo not given),composite z-score,[1],0.817
same,composite z-score,[2],-0.339
same,composite z-score,[3],0.248
same,composite z-score,[4],0.173
same,composite z-score,[5],1.47
same,composite z-score,[6],0.536
same,composite z-score,[7],0.631
same,z-score,[8],0.927 (inactive)
same,composite z-score,[9],1.58
same,composite z-score,[10],0.0818
same,composite z-score,[11],-0.203
same,z-score,[12],0.54 (inactive)
same,z-score,[13],0.921 (inactive)
same,z-score,[14],6.84 (inactive)
same,composite z-score,[15],2.52
same,z-score,[16],-2 (inactive)
same,composite z-score,[17],0.428
same,composite z-score,[18],-0.459
same,composite z-score,[19],0.337
same,composite z-score,[20],0.133
COc1ccc([Si](C)(C)[C@@H]2[C@@H](CC(=O)N3Cc4ccccc4C[C@H]3CO)O[C@]3(C(=O)N(Cc4ccc(N5CCC5=O)cc4)c4ccccc43)[C@H]2C)cc1,composite z-score,[1],-0.406
same,composite z-score,[2],0.351
same,composite z-score,[3],-0.12
same,composite z-score,[4],0.163
same,composite z-score,[5],0.291
same,composite z-score,[6],0.636
same,composite z-score,[7],0.866
same,z-score,[8],-1.63 (inactive)
same,composite z-score,[9],0.246
same,composite z-score,[10],-0.23
same,composite z-score,[11],1.55
same,z-score,[12],0.68 (inactive)
same,z-score,[13],1.02 (inactive)
same,z-score,[14],3.23 (inactive)
same,composite z-score,[15],2.77
same,z-score,[16],0.409 (inactive)
same,composite z-score,[17],-0.0945
same,composite z-score,[18],1.32
same,composite z-score,[19],1.14
same,composite z-score,[20],-0.0954
COc1ccc(C(O)C2C=CC3C(=O)N(c4ccccc4)C(=O)C3N2Nc2ccccc2F)cc1 (stereo not given),composite z-score,[1],0.109
same,composite z-score,[2],0.67
same,composite z-score,[3],-0.0747
same,composite z-score,[4],-0.0293
same,composite z-score,[5],1.4
same,composite z-score,[6],1.8
same,composite z-score,[7],1.18
same,z-score,[8],0.425 (inactive)
same,composite z-score,[9],0.115
same,composite z-score,[10],-0.0296
same,composite z-score,[11],1.1
same,z-score,[12],-0.228 (inactive)
same,z-score,[13],0.575 (inactive)
same,z-score,[14],-0.246 (inactive)
same,composite z-score,[15],3.46
same,z-score,[16],0.0902 (inactive)
same,composite z-score,[17],0.183
same,composite z-score,[18],0.164
same,composite z-score,[19],0.842
same,composite z-score,[20],-0.0678
COC(=O)[C@@]1(Cc2ccc(OC)cc2)[C@H]2c3cc(C(=O)N4CCCC4)n(Cc4ccc(OC(F)(F)F)cc4)c3C[C@H]2CN1C(=O)c1ccccc1,composite z-score,[1],0.572
same,composite z-score,[2],-1.05
same,composite z-score,[3],0.225
same,composite z-score,[4],0.703
same,composite z-score,[5],1.74
same,composite z-score,[6],1.39
same,composite z-score,[7],0.283
same,z-score,[8],0.612 (inactive)
same,composite z-score,[9],1.28
same,composite z-score,[10],0.113
same,composite z-score,[11],-1.02
same,z-score,[12],0.59 (inactive)
same,z-score,[13],1.74 (inactive)
same,z-score,[14],3.21 (inactive)
same,composite z-score,[15],0.0202
same,z-score,[16],-0.376 (inactive)
same,composite z-score,[17],0.412
same,composite z-score,[18],-0.442
same,composite z-score,[19],0.75
same,composite z-score,[20],0.343
CN(C)C(=O)[C@]1(CCS(=O)(=O)c2ccccc2)N=C(c2ccc(OCCCO)cc2)O[C@@H]1c1ccccc1,composite z-score,[1],0.227
same,composite z-score,[2],0.398
same,composite z-score,[3],0.0759
same,composite z-score,[4],0.88
same,composite z-score,[5],1.58
same,composite z-score,[6],1.76
same,composite z-score,[7],1.35
same,z-score,[8],-1.74 (inactive)
same,composite z-score,[9],0.968
same,composite z-score,[10],-0.236
same,composite z-score,[11],1.42
same,z-score,[12],-0.897 (inactive)
same,z-score,[13],-0.804 (inactive)
same,z-score,[14],4.54 (inactive)
same,composite z-score,[15],3.57
same,z-score,[16],0.29 (inactive)
same,composite z-score,[17],0.0943
same,composite z-score,[18],0.577
same,composite z-score,[19],1.01
same,composite z-score,[20],0.127
O=C1O[C@H](c2ccccc2)[C@H](c2ccccc2)N2[C@H]1[C@@H](C(=O)Nc1nc3ccccc3s1)[C@]1(C(=O)Nc3ccc(C#CC4=CCCCC4)cc31)[C@H]2c1ccc(O)cc1,composite z-score,[1],-0.384
same,composite z-score,[2],0.255
same,composite z-score,[3],-0.0281
same,composite z-score,[4],0.352
same,composite z-score,[5],0.747
same,composite z-score,[6],1.44
same,composite z-score,[7],1.1
same,z-score,[8],-0.305 (inactive)
same,composite z-score,[9],0.845
same,composite z-score,[10],-0.0994
same,composite z-score,[11],1.55
same,z-score,[12],0.556 (inactive)
same,z-score,[13],0.589 (inactive)
same,z-score,[14],0.401 (inactive)
same,composite z-score,[15],2.88
same,z-score,[16],1.97 (inactive)
same,composite z-score,[17],-0.12
same,composite z-score,[18],1.1
same,composite z-score,[19],1.06
same,composite z-score,[20],-0.0679
CO[C@H]1O[C@H](CO)[C@@H](OC(=O)c2ccc(Br)cc2)[C@@H]2OC(=O)[C@H](Cc3ccccc3)C/C=C/C[C@@H](Cc3ccccc3)C(=O)O[C@@H]12,composite z-score,[1],-0.287
same,composite z-score,[2],0.418
same,composite z-score,[3],-0.0048
same,composite z-score,[4],0.706
same,composite z-score,[5],0.496
same,composite z-score,[6],1.64
same,composite z-score,[7],0.615
same,z-score,[8],-0.215 (inactive)
same,composite z-score,[9],-0.024
same,composite z-score,[10],-0.0645
same,composite z-score,[11],0.965
same,z-score,[12],-1.92 (inactive)
same,z-score,[13],-1.19 (inactive)
same,z-score,[14],0.161 (inactive)
same,composite z-score,[15],1.63
same,z-score,[16],2.14 (inactive)
same,composite z-score,[17],0.13
same,composite z-score,[18],0.413
same,composite z-score,[19],0.181
same,composite z-score,[20],-0.176
Cc1nc2cc(Br)ccc2c(=O)n1Cc1cccc(O)c1,composite z-score,[1],-0.473
same,composite z-score,[2],0.116
same,composite z-score,[3],0.0275
same,composite z-score,[4],0.659
same,composite z-score,[5],0.418
same,composite z-score,[6],-0.134
same,composite z-score,[7],1.06
same,z-score,[8],0.156 (inactive)
same,composite z-score,[9],0.314
same,composite z-score,[10],0.409
same,composite z-score,[11],1.57
same,z-score,[12],0.104 (inactive)
same,z-score,[13],-1.84 (inactive)
same,z-score,[14],-0.973 (inactive)
same,composite z-score,[15],1.16
same,z-score,[16],1.22 (inactive)
same,composite z-score,[17],-0.0607
same,composite z-score,[18],1.33
same,composite z-score,[19],-0.108
same,composite z-score,[20],-0.0474
C=CCN1C(=O)[C@]2(O[C@H](CCO)[C@@H]([Si](C)(C)c3ccc(OC)cc3)[C@@H]2C)c2cc(N3C(=O)COc4ccccc43)ccc21,composite z-score,[1],0.174
same,composite z-score,[2],-0.142
same,composite z-score,[3],-0.0597
same,composite z-score,[4],0.606
same,composite z-score,[5],0.248
same,composite z-score,[6],0.966
same,composite z-score,[7],0.698
same,z-score,[8],-0.998 (inactive)
same,composite z-score,[9],-0.0347
same,composite z-score,[10],-0.297
same,composite z-score,[11],1.53
same,z-score,[12],1.81 (inactive)
same,z-score,[13],0.0538 (inactive)
same,z-score,[14],32.6 (active)
same,composite z-score,[15],1.29
same,z-score,[16],1.64 (inactive)
same,composite z-score,[17],-0.192
same,composite z-score,[18],0.679
same,composite z-score,[19],0.763
same,composite z-score,[20],-0.12
O=C1C2C=CC(C(O)c3ccco3)N(Nc3ccccc3)C2C(=O)N1c1ccccc1 (stereo not given),composite z-score,[1],0.76
same,composite z-score,[2],-0.79
same,composite z-score,[3],-0.0767
same,composite z-score,[4],-0.216
same,composite z-score,[5],-0.331
same,composite z-score,[6],0.944
same,composite z-score,[7],1.08
same,z-score,[8],0.64 (inactive)
same,composite z-score,[9],0.225
same,composite z-score,[10],-0.134
same,composite z-score,[11],-0.182
same,z-score,[12],0.928 (inactive)
same,z-score,[13],0.0851 (inactive)
same,z-score,[14],0.662 (inactive)
same,composite z-score,[15],1.13
same,z-score,[16],-0.353 (inactive)
same,composite z-score,[17],-0.147
same,composite z-score,[18],-0.569
same,composite z-score,[19],0.504
same,composite z-score,[20],-0.192
